Several values for one entry are separate records, joined by “and”; a condition that tells them apart may be missing. Equal entries are not always repeated. Records with an inconclusive call do not appear. Where a call stands in place of a potency, no number is given. The source holds several records for some structures; these can differ, active in one and inactive in another. Activity calls are given as the source filed them. Unless noted, calls follow the shape of the dose curve; as a rule, active = well fitted curve in the direction sought with a large enough effect in the repeat runs; inconclusive = weak or mixed curves; inactive = no such curve, though single readings can be large; an effect the other way counts as inactive or inconclusive. Starred links: 1 amine or outer side, 2 acyl side, 3 side chain; linkers in the order of their positions; H or OH if unused. Positions of bridges follow the written chain, without caps; N, C: chain ends. Non-standard residues stand in square brackets, D forms with d. Residues, ends and D or L forms follow the SMILES beside them. Chains are numbered I, II in the order given. Actinocin(9to1) = Cc1c2oc3c(C)ccc(C(=O)[*:1])c3nc-2c(C(=O)[*:2])c(N)c1=O; NMeV = CN[C@H](C(=O)O)C(C)C; Sar = CNCC(=O)O
Columns and labels:
[1] = molecular target: Luciferin 4-monooxygenase (Photinus pyralis) (UniProt P08659); experiment: qHTS assay to identify small molecule inhibitors of firefly luciferase (AID 1224835); also: nearly all actives have a fitted effect of over 25% in size; also: potency is read from the fitted curve at half-maximal effect
Luciferin 4-monooxygenase (Photinus pyralis), sequence (P08659 whole entry, looked up): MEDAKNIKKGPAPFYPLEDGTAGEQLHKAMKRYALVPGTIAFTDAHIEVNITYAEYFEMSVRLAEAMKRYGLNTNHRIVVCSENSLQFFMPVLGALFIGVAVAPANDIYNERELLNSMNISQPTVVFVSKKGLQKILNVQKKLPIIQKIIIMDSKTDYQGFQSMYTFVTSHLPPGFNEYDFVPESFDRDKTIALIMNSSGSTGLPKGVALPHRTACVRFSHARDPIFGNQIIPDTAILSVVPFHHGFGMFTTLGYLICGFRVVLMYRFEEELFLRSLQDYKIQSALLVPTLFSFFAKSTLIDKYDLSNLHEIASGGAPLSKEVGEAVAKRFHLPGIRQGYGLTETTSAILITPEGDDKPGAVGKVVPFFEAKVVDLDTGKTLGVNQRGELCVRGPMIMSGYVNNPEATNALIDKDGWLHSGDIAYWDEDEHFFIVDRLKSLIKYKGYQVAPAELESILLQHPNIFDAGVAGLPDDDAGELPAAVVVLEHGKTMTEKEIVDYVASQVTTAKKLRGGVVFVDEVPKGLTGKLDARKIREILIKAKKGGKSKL
Method in brief: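 Inhibition of purified Photinus luciferase is measured by luminescence. Substrate levels (D-luciferin, ATP) sit at their KM values. Each compound is tested in a concentration series.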

[2] = qHTS assay to identify small molecule agonists of the constitutive androstane receptor (CAR) signaling pathway - cell viability counter screen (AID 1224836); also: nearly all actives have a fitted effect of over 45% in size; also: potency is read from the fitted curve at half-maximal effect
Method in brief: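 Viability read-out: CellTiter-Fluor fluorescence after 23 h compound exposure at 37 C/5% CO2 in double-stable HepG2-CYP2B6-hCAR cells, with PK11195 present at 0.75 uM final; compounds tested in 15-point titration.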

[3] = qHTS assay to identify small molecule antagonists of the constitutive androstane receptor (CAR) signaling pathway - cell viability counter screen (AID 1224837); also: nearly all actives have a fitted effect of over 45% in size; also: potency is read from the fitted curve at half-maximal effect
Method in brief: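 CITCO at 50 nM final was added alongside compounds (15 concentrations) to double-stable hCAR/CYP2B6-2.2kb HepG2 cells. Following 23 hr at 37 C, cell viability was quantified by CellTiter-Fluor fluorescence intensity.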

[4] = molecular target: Nuclear receptor subfamily 1 group I member 3 (Homo sapiens) (UniProt Q14994); experiment: qHTS assay to identify small molecule antagonists of the constitutive androstane receptor (CAR) signaling pathway (AID 1224838); also: nearly all actives have a fitted effect of over 40% in size; also: potency is read from the fitted curve at half-maximal effect
Nuclear receptor subfamily 1 group I member 3 (Homo sapiens), sequence (Q14994 whole entry, looked up): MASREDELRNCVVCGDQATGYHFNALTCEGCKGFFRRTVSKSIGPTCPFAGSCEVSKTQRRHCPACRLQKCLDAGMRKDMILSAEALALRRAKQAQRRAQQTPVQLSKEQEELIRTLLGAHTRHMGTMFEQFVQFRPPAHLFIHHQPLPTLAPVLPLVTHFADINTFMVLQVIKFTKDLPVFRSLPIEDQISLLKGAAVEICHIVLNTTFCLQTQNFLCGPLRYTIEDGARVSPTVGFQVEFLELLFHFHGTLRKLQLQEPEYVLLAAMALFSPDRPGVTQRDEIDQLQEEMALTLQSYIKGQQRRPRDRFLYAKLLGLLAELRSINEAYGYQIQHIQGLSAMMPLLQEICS
Method in brief: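 Inhibition of CITCO-driven (50 nM final) CYP2B6 reporter expression is measured in HepG2 cells stably carrying hCAR. Fifteen compound concentrations are applied for 24 h at 37 C, followed by luciferase luminescence.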

[5] = qHTS assay to identify small molecule antagonists of the estrogen related receptor signaling pathway with the pleiotropic PPARgamma coactivator (PGC) from Tox21 10K library - cell viability counter screen (AID 1224840; active = well fitted cell-killing curve with a large enough effect in the repeat runs, not every such curve was filed as active; also: nearly all actives have a fitted effect of over 40% in size; also: potency is read from the fitted curve at half-maximal effect)
Method in brief: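 Readout: fluorescence intensity from CellTiter-Fluor after 30 min at 37 C/5% CO2. Preceded by 17.5 h treatment of PGC/ERR cells with DMSO-dissolved compounds, added 6 h post-seeding.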

[6] = molecular target: Thyrotropin receptor (Homo sapiens) (UniProt P16473); experiment: qHTS assay to identify small molecule agonists of the thyroid stimulating hormone receptor (TSHR) signaling pathway (AID 1224843; calls by dose curve; also: nearly all actives have a fitted effect of over 45% in size)
Thyrotropin receptor (Homo sapiens), sequence (P16473 whole entry, looked up): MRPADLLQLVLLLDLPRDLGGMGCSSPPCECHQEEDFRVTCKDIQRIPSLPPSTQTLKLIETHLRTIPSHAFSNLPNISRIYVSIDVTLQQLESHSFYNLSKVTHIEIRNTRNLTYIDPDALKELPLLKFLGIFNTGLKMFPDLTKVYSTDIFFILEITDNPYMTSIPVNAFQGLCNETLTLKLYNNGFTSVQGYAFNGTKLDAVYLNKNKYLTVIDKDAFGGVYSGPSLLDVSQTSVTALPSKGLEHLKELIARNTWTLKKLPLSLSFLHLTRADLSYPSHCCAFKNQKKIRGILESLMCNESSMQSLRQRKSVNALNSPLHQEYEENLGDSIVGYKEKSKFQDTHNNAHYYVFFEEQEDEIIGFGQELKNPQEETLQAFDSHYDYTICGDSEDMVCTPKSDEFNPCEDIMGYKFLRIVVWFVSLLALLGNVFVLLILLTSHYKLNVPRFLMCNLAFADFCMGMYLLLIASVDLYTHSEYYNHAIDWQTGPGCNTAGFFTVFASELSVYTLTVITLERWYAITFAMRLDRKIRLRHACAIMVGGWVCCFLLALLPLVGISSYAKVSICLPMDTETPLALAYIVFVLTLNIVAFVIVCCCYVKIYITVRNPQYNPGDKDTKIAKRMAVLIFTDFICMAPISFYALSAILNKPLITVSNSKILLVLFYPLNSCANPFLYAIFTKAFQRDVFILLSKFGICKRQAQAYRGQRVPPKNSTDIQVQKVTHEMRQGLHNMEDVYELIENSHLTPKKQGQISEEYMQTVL
Method in brief: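 A cell-based cAMP HTRF format was run in TSHR-transfected HEK293 cells, 800 per well. Treatment: 30 min, room temperature. Detection: 1 h with labelled cAMP and anti-cAMP cryptate. Concentration-response over 15 points, three replicates.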

[7] = qHTS assay to identify small molecule agonists of H2AX (AID 1224845; active = well fitted activation curve with a large enough effect in the signal ratio in the repeat runs, not every such curve was filed as active; the % refers to the signal ratio; also: potency is read from the fitted curve at half-maximal effect)
Method in brief: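 Phospho-H2AX Ser139 measured by HTRF (ex 320 nm; em 665 and 620 nm) after 24 hr antibody incubation. Compounds, 15 concentrations, 0.76% DMSO, were applied to CHO-K1 cells for 3hr at 37C before lysis.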

[8] = qHTS assay to identify small molecule agonists of the hypoxia (HIF-1) signaling pathway (AID 1224846; active = well fitted activation curve with a large enough effect in the signal ratio in the repeat runs, not every such curve was filed as active; the % refers to the signal ratio; also: potency is read from the fitted curve at half-maximal effect)
Method in brief: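 ME-180 HRE-bla reporter cells; compounds in DMSO, 17 h at 37C; read-out beta-lactamase via CCF4-AM FRET.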

[9] = qHTS assay to identify small molecule agonists of H2AX - cell viability counter screen (AID 1224847; calls by dose curve;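 also: wild-type CHO-K1 cells; top concentration of the series differs between compounds; nearly all actives have a fitted effect of over 30% in size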)
Method in brief: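 CHO-K1 wt, 1000 cells/well, o/n 37C; cpds 15 conc, 3 h 37C, 0.76% DMSO; CellTiter-Glo, 30 min RT, luminescence.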

[10] = A CellTox Green Cytotoxicity Assay to monitor cytotoxicity in HEK293 cells - 0 hour (AID 1224869); also: nearly all actives have a fitted effect of over 50% in size; also: potency is read from the fitted curve at half-maximal effect
Method in brief: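 Real-time, in one plate: 600 HEK293 cells/well with dead-cell DNA dye, pinned compound after 5 h, 37 C incubation over 40 h; viable cells give no appreciable fluorescence.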

[11] = qHTS assay to identify small molecule agonists of the hypoxia (HIF-1) signaling pathway - cell viability counter screen (AID 1224844; calls by dose curve; also: nearly all actives have a fitted effect of over 50% in size; also: potency is read from the fitted curve at half-maximal effect)
Method in brief: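 In this counter screen, HRE-bla ME-180 cell viability after 17 hrs of compound exposure at 37C was read by CellTiter-Glo luminescence, multiplexed with the beta-lactamase reporter measurement.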

[12] = qHTS RealTime-Glo MT Cell Viability Assay in HepG2 cells - 24 hour (AID 1224867); also: nearly all actives have a fitted effect of over 50% in size
Method in brief: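 Luminescence read-out: viable HepG2 cells reduce a prosubstrate to a NanoLuc substrate, giving a signal proportional to live cell number. Reads taken at 0, 8, 16, 24, 32 and 40 h of compound exposure at 37 C.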

[13] = qHTS RealTime-Glo MT Cell Viability Assay in HEK293 cells - 32 hour (AID 1224868); also: nearly all actives have a fitted effect of over 50% in size; also: potency is read from the fitted curve at half-maximal effect
Method in brief: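 Nonlytic real-time viability readout: viable cells convert prosubstrate to NanoLuc substrate, giving luminescence proportional to live cell number. HEK293, 600 cells/well, compound added after 5 h, continuous culture at 37 C.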

[14] = qHTS RealTime-Glo MT Cell Viability Assay in HepG2 cells - 40 hour (AID 1224870); also: nearly all actives have a fitted effect of over 50% in size
Method in brief: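 Real-time viability: cells seeded at 600 per well together with NanoLuc and cell-permeant prosubstrate, compounds added after 5 h incubation. Luminescence tracked at 0, 8, 16, 24, 32 and 40 h of exposure.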

[15] = molecular target: Nuclear receptor subfamily 1 group I member 3 (Homo sapiens) (UniProt Q14994); experiment: qHTS assay to identify small molecule agonists of the constitutive androstane receptor (CAR) signaling pathway (AID 1224839); also: nearly all actives have a fitted effect of over 15% in size; also: potency is read from the fitted curve at half-maximal effect
Method in brief: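 Luminescence read-out (ONE-Glo, 30 min, room temperature) from double-stable HepG2-CYP2B6-hCAR cells exposed 24 h to 15-point compound series in presence of 0.75 uM PK11195 final.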

[16] = qHTS assay to identify small molecule antagonists of the estrogen related receptor signaling pathway with the pleiotropic PPARgamma coactivator (PGC) from Tox21 10K library (AID 1224841; call rule not given here; also: potency is read from the fitted curve at half-maximal effect)
Method in brief: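 One-Glo luminescence, measured after half an hour at room temperature, quantified reporter output of PGC/ERR cells. These had been plated at 2,000 per well, incubated 6 h, dosed with compounds in DMSO, then kept 18 h at 37 C.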

[17] = qHTS assay to identify small molecule agonists of the estrogen related receptor signaling pathway with the pleiotropic PPARgamma coactivator (PGC) from Tox21 10K library (AID 1224842); also: nearly all actives have a fitted effect of over 15% in size
Method in brief: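 Luminescence from One-Glo (30 min, room temperature) measured after PGC/ERR cells had 18 h at 37 C with pinned compound (23 nL in DMSO). Cells had been seeded at 2,000 per well and pre-incubated 6 h.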

[18] = qHTS assay to identify small molecule antagonists of the estrogen related receptor (ERR) signaling pathway from Tox21 library (AID 1224848); also: nearly all actives have a fitted effect of over 50% in size; also: potency is read from the fitted curve at half-maximal effect
Method in brief: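 ERR cell line, 2,000 cells/well. 6 h settle, then compound (DMSO) added; 18 h at 37 C; ONE-Glo luminescence after 30 min RT.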

[19] = qHTS assay to identify small molecule agonists of the estrogen related receptor (ERR) signaling pathway from Tox21 library (AID 1224849; calls by dose curve; also: nearly all actives have a fitted effect of over 15% in size); details: ERR reporter cell line, ONE-Glo luciferase, 18 h
Method in brief: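 Luciferase activity in ERR pathway reporter cells served as the agonist readout; exposure lasted 18 h at 37 C, with ONE-Glo detection after 30 min at room temperature.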

SMILES | Potency [1] | Potency [2] | Potency [3] | Potency [4] | Potency [5] | Potency [6] | Potency [7] | Potency [8] | Potency [9] | Potency [10] | Potency [11] | Potency [12] | Potency [13] | Potency [14] | Potency [15] | Potency [16] | Potency [17] | Potency [18] | activity change, positive = activation ([19]; at 92.4 µM (top of the series)) | activity change, positive = activation ([19]; at 42.5 µM (top of the series))
CCC(C)(C)C(=O)O[C@H]1C[C@@H](C)C=C2C=C[C@H](C)[C@H](CC[C@@H]3C[C@@H](O)CC(=O)O3)[C@H]21 | inactive | inactive | inactive | inactive | inactive | inactive | inactive | inactive | inactive | inactive |  |  |  |  |  |  |  |  |  | 
O=C1OC2(c3ccc(O)cc3Oc3cc(O)ccc32)c2ccccc21 | inactive |  |  |  |  | inactive | inactive |  | inactive | 1.74 µM (active) and 848 nM (active) | inactive | inactive | inactive | inactive |  |  |  |  |  | 
CC(=O)C1=C(C)[C@@H]2C[C@@]3(C1)[C@H](C)CC[C@H]3C2(C)C | inactive | inactive | inactive | inactive | inactive | inactive | inactive | inactive | inactive | inactive | inactive | inactive | inactive | inactive | 40.3 µM (active) and 27.3 µM (active) |  |  |  |  | 
Cc1c2oc3c(C)ccc(C(=O)N[C@@H]4C(=O)N[C@H](C(C)C)C(=O)N5CCC[C@H]5C(=O)N(C)CC(=O)N(C)[C@@H](C(C)C)C(=O)O[C@@H]4C)c3nc-2c(C(=O)N[C@@H]2C(=O)N[C@H](C(C)C)C(=O)N3CCC[C@H]3C(=O)N(C)CC(=O)N(C)[C@@H](C(C)C)C(=O)O[C@@H]2C)c(N)c1=O (I: T[dV]P[Sar][NMeV] / II: T[dV]P[Sar][NMeV]; ester I:1-I:C, II:1-II:C; linker I:N-II:N via Actinocin(9to1)) | inactive | 13.3 nM (active) | 7.5 nM (active) and 33.5 nM (active) | 1 nM (active) | 266 nM (active) |  | 1100 nM (active) |  |  | inactive | inactive |  | 12 nM (active) and 21.3 nM (active) |  | inactive |  |  |  |  | 
Nc1ccc(O)cc1 | 65.7 µM (active) and inactive |  |  |  | 35.7 µM (active) and inactive | inactive |  | inactive | inactive | inactive | 50.9 µM (active) and inactive | inactive | 32.1 µM (active) and inactive | inactive |  | 45 µM (active) and inactive | inactive | 22.5 µM (active) and inactive | -66.4% (inactive) | 
CC[C@]1(O)C[C@@H]2CN(CCc3c([nH]c4ccccc34)[C@@](C(=O)OC)(c3cc4c(cc3OC)N(C)[C@H]3[C@@](O)(C(=O)OC)[C@H](OC(C)=O)[C@]5(CC)C=CCN6CC[C@]43[C@@H]65)C2)C1 | inactive |  | 2.66 µM (active) and 4.22 µM (active) |  | inactive | inactive | inactive | inactive | inactive | inactive | inactive |  |  | inactive |  |  | inactive | 26.6 µM (active) |  | -22% (inactive) and -33.9% (inactive)
CCN(CC)c1ccc2c(C)cc(=O)oc2c1 | 40.2 µM (active) and 35.6 µM (active) |  |  | inactive | inactive | inactive | inactive | 44 µM (active) and 43.6 µM (active) | inactive | inactive |  | inactive | 34.9 µM (active) | inactive | 27.5 µM (active) and 48.6 µM (active) |  |  |  |  | 
Nc1nc(=S)c2[nH]cnc2[nH]1 | inactive |  | 11.9 µM (active) and 4.86 µM (active) | 5.96 µM (active) and 1.93 µM (active) and 2.37 µM (active) | inactive | inactive | inactive | inactive | inactive | inactive |  | inactive | 23.9 µM (active) and 19.5 µM (active) | inactive | inactive |  |  |  |  | 

— PubChem BioAssay (Tox21)
